“And” between values parts separate entries of the source, which are not always exact repeats. Identical values can stand only once. The source made the active and inactive calls. The calls were made as follows: active = hit-call score of the fitted dose curve at least 0.9, where 1 is the maximum; inactive = score below 0.9.
Test: IUF_NPC2a_radial_glia_migration_120hr: Leibniz Research Institute for Environmental Medicine (IUF) 120-hour Neural Progenitor Cell Migration Assay for Radial Glia Migration (NPC2a) (AID 2284298)
Procedure: IUF_NPC2-5 is a cell-based, multiplexed assay that uses hNPC, a human primary neural progenitor cells, with measurements taken at 72 or 120 hours after chemical dosing in a 96-well plate. Human neural progenitor cells (hNPC) are generated from human fetal brain cortex at gestational week (GW) 16-19. In the neural progenitor cell migration and differentiation assay (NPC2-5), hNPCs grown as spheres are plated on an extracellular matrix and migrate and differentiate out of the sphere core. The processes radial glia migration, neuronal and oligodendrocyte migration as well as neuronal differentiation, neuronal morphology and oligodendrocyte differentiation are studied using automated phase contrast imaging and automated fluorescence imaging in combination with high content image analysis. In parallel, the cell viability is assessed using an alamar blue viability assay and the cytotoxicity using a lactate dehydrogenase dependent membrane integrity assay.IUF_NPC2a_radial_glia_migration_120hr is one of 12 assay components measured from the IUF_NPC2-5 assay. The migration distance of radial glia at 120 hr is assessed in um from the edge of the sphere core to the edge of the migration area based on fluorescent images of Hoechst-positive nuclei. With the identification of each nucleus position around the sphere core, migration-related parameters can be calculated. First, a nuclei density distribution is calculated for which an algorithm determines relatively more and less dense nuclei areas. This calculation identifies the sphere core by the densest nuclei area in the image. The algorithm further assumes that nuclei density decreases from the sphere core to the periphery. When the nuclei density hits a pre-defined threshold, the outer boundaries of the migration area are determined and the sphere itself is mapped out in a polynomial bounding box. Derived from this box, the size of the migration area and the migration distance are calculated for each well.Data from the IUF_NPC2a_radial_glia_migration_120hr component was analyzed at the endpoint IUF_NPC2a_ radial_glia_migration_120hr in the positive analysis fitting direction relative to DMSO as the negative control and baseline of activity. Using a type of migration reporter, gain or loss-of-signal activity can be used to understand developmental effects.
Culture protocol: After the cell expansion period the cells are cultured for up to four weeks in which they are passaged every week as described in 3.6. Between one to three days after passaging spheres at a size of 0.3 mm are picked for the test method. For the assessment of neural progenitor cell migration and differentiation, the spheres are plated on poly-D-lysine/laminin coated 96-well flat bottom plates in differentiation medium (N2) to initiate migration and differentiation. Thereby one 0.3 mm big sphere is plated in the middle of a well. The differentiation medium consists of DMEM and Ham's F12 at a ratio of 3 to 1 supplemented with 1% N2 and 1% penicillin and streptomycin. Within 5 days NPCs radially migrate out of the sphere core and differentiate into radial glia cells (nestin positive), neurons (TUBB3 positive), oligodendrocytes (O4 positive) and astrocytes (GFAP positive). Cultivation during the test method is performed at 37C and 5% CO2 at a ph of 7.2-7.6.Exposure: 0.3 mm big hNPC are plated in the already prepared test conditions. Exposure starts at day 0 of differentiation and is continued over five days of differentiation until the experiment is terminated. Cells are fed with fresh medium at day 3 of differentiation. Therefore, half of the test condition solution (e.g. solvent control or compound dilution) is replaced by freshly prepared test condition solution.Test Method: Migration distance and cytotoxicity is determined after 72 hours based on brightfield images of each well. The assay is terminated by the assessment of cell viability and cytotoxicity as well as cell fixation after 120 h. […]
With `CN(C)[C@@H]1C(=O)C(C(N)=O)=C(O)[C@@]2(O)C(=O)C3=C(O)c4c(O)cccc4[C@@](C)(O)[C@H]3[C@H](O)[C@@H]12` the AC50 was 42.5 µM (active).
In the case of `CCOP(=S)(Oc1cnc(C(C)(C)C)nc1)OC(C)C` (centres undefined), the outcome is reported as “inactive”.
With `CCCSP(=O)(OCC)SCCC` the outcome was “inactive”.
For `CSC1=N[C@@](C)(c2ccccc2)C(=O)N1Nc1ccccc1`, the outcome was “inactive”.
With `CCCCSP(=O)(SCCCC)SCCCC` the outcome was “inactive”.
In the case of `COP(=O)(NC(C)=O)SC` (centres undefined), the outcome is reported as “inactive”.
In the case of `CCOC(=O)CC(SP(=O)(OC)OC)C(=O)OCC` (centres undefined), the outcome is reported as “inactive”.
In the case of `CCOP(=S)(OCC)OC(Cl)C(Cl)(Cl)Cl` (centres undefined), the AC50 is reported as 22.8 µM (active).
For `COP(=O)(OC)OC(Br)C(Cl)(Cl)Br` (centres undefined), the AC50 was 35.4 µM (active).
For `COP(=O)(OC)C(O)C(Cl)(Cl)Cl` (centres undefined), the outcome was “inactive”.
For `CCOP(=S)(OCC)Oc1cc(C)nc(C(C)C)n1`, the outcome was “inactive”.
With `CC(C)N(C(=O)SCC(Cl)=C(Cl)Cl)C(C)C` the AC50 was 4.18 µM (active).
In the case of `O=[N+]([O-])c1cc(C(F)(F)F)c(Cl)c([N+](=O)[O-])c1Nc1ncc(C(F)(F)F)cc1Cl`, the AC50 is reported as 0.832 µM (active).
For `C=C(C)[C@H]1Cc2c(ccc3c2O[C@@H]2COc4cc(OC)c(OC)cc4[C@@H]2C3=O)O1`, the AC50 was 244 nM (active) and 3.4 nM (active).
With `CC(=NC#N)N(C)Cc1ccc(Cl)nc1` the outcome was “inactive”.
With `CCOP(=O)(OCC)Oc1cc(C)nc(C(C)C)n1` the outcome was “inactive”.
In the case of `CCOP(=S)(OCC)SCCSCC`, the outcome is reported as “inactive”.
For `CON=C(C(=O)OC)c1ccccc1CON=C(C)c1cccc(C(F)(F)F)c1`, the AC50 was 11.8 µM (active).
With `C[N+]1(C)CCCCC1` the outcome was “inactive”.
With `CN1COCN(Cc2cnc(Cl)s2)C1=N[N+](=O)[O-]` the outcome was “inactive”.
With `CC1=NNC(=O)N(/N=C/c2cccnc2)C1` the outcome was “inactive”.
For `CC[C@H](C)[C@H]1O[C@]2(C=C[C@@H]1C)C[C@@H]1C[C@@H](C/C=C(\C)[C@@H](O[C@H]3C[C@H](OC)[C@@H](O[C@H]4C[C@H](OC)[C@@H](NC)[C@H](C)O4)[C@H](C)O3)[C@@H](C)/C=C/C=C3\CO[C@@H]4[C@H](O)C(C)=C[C@@H](C(=O)O1)[C@]34O)O2`, the AC50 was 1.1 µM (active) and 2.22 µM (active).
With `S=C1NCCN1` the outcome was “inactive”.
For `CCOP(=O)(NC(C)C)Oc1ccc(SC)c(C)c1` (centres undefined), the AC50 was 33.7 µM (active).
